Measured values from PubChem BioAssay AID504690 (Sanford-Burnham Center for Chemical Genomics, 2011).
Out of some 350,000 compounds screened, about 2,700 (0.77%) were called active. The sample holds actives, similar compounds and a random draw of the others, so the mix is not that of the screen. Unmarked numbers belong to inactive results.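 Rule for the calls: active = inhibition reaching at least a set limit at 20 µM in the primary screen (cut at about 59% in these data); inactive = the rest.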

test system: glucose-6-phosphate dehydrogenase-6-phosphogluconolactonase (Plasmodium falciparum 3D7); test: inhibition of malaria parasite G6PD (PfGluPho) – biochemical, fluorescence intensity, uHTS, primary screen (AID 504690); settings: PfGluPho enzyme, NADPH resazurin-diaphorase fluorescence; at 20 µM; active compounds read high;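 note: 0% = DMSO wells with substrate and 100% = DMSO wells lacking glucose-6-phosphate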

SMILES	inhibition
COc1cccc(C(=O)Nc2c3c(nn2-c2cccc(C)c2C)CS(=O)(=O)C3)c1OC	8.42%
Cc1ccc(CSCCNC(=O)CN(c2ccc(F)cc2)S(C)(=O)=O)cc1	-11.7%
OC(CNC1CCCC1)COc1ccc(F)cc1 (centres undefined)	11.3%
O=C(Cc1ccsc1)N1CCN(S(=O)(=O)c2cc(C(F)(F)F)cc(C(F)(F)F)c2)CC1	9.01%
Cc1cccc(OCC(=O)NCC(=O)N/N=C/c2ccc(N(C)C)cc2)c1	17.1%
O/N=C(\c1ccc2c(c1)OCCO2)C1CCCCC1	-2.41%
COc1cccc(-n2c(=S)[nH]c3c(oc4ccccc43)c2=O)c1	23.4%
COc1ccc(C(=O)Nc2cc(C)c(NC(=O)c3ccccc3OC)cn2)cc1	79.1% (active)
COc1ccccc1-n1c(=S)[nH]c2c(sc(=S)n2-c2ccc(C)cc2C)c1=O	78.9% (active)
CCc1cccc(NC(=S)N(CCN(C)C)C2CCN(C(C)C)CC2)c1	-1.59%
COc1ccc(COC(=O)c2ccc(Cl)c(S(=O)(=O)N3CCOCC3)c2)cc1F	20.9%
Cc1noc(C)c1CSc1nc2cc(S(=O)(=O)N3CCOCC3)ccc2o1	46.6%
CCc1nonc1NC(=O)c1oc2ccc(Cl)cc2c1C	-9.82%
O=C(COc1ccc([N+](=O)[O-])cc1Cl)Nc1ccc2[nH]c(=O)[nH]c2c1	13.1%
Cc1ccc(C(O)P(=O)(OC(C)C)c2ccc(N(C)C)cc2)cc1 (centres undefined)	-15%
S=C(NN=Cc1ccccn1)Nc1ccccn1	64% (active)
COc1cccc(NC(=O)COC(=O)/C=C/c2ccco2)c1	17.7%
O=S1(=O)N=C(N(CCO)/N=C/c2ccccc2F)c2ccccc21	-22.8%
COc1ccccc1CNC(=O)COn1nnc2ccc(S(=O)(=O)N3CCOCC3)cc21	-5.31%
O=C(C1CC(=O)N(C2CCCCC2)C1)N1CCN(c2ccccc2)CC1 (centres undefined)	1.77%

SMILES	inhibition
CCC(C)NCCOCCOc1ccc(Br)cc1C (centres undefined)	-3.69%
CCN1CCN(c2ccc([N+](=O)[O-])cc2C(=O)c2ccc(Cl)cc2)CC1	11.2%
O=C(Nc1c(Cl)cccc1Cl)C1CCC1	-12.1%
CC(C)[C@H](NC(=O)N1CCn2c1nc1ccccc12)C(=O)NCc1ccc2c(c1)OCO2	20.7%
CCCOC1CCCN(C(=O)c2cc(COc3cncc(Cl)c3)on2)C1 (centres undefined)	3.11%
COc1ccc(C(=O)Nc2ccccc2C(=O)N/N=C/c2ccc(O)c(OC)c2)cc1	63.8% (active)
O=C(COC(=O)/C(=C/c1cccs1)c1cccs1)NCc1ccccc1Cl	-3.87%
CC1=CC(C)(C)Nc2ccc(OC(=O)C(Cc3ccccc3)N3C(=O)C4CCCCC4C3=O)cc21 (centres undefined)	38.3%
S=c1[nH]nc(-c2cc(-c3ccsc3)n[nH]2)n1-c1ccccc1	63% (active)
O=c1[nH]c2ccccc2n2c(-c3ccccc3)nnc12	102% (active)
O=C(c1[nH]ncc1-c1ccc(Cl)cc1)C1CO1 (centres undefined)	2.19%
CC1(c2ccccc2)NC(=O)N(CC(=O)N2CC(=O)Nc3ccccc32)C1=O (centres undefined)	4.26%
CCOC(=O)C1CCCN(CCSc2ccc(C)cc2)C1 (centres undefined)	-1.97%
O=C(NC1CCCC1)C(c1ccc(Cl)cc1)N(C(=O)c1csnn1)C1CC1 (centres undefined)	-0.62%
Cc1c(NC(=O)CSc2cccc3cccnc23)c(=O)n(-c2ccccc2)n1C	6.71%
COc1cc(C2CC(=O)N3CN(Cc4ccccc4)CSC3=C2C#N)ccc1OCc1ccccc1 (centres undefined)	61.5% (active)
CCOc1ccc(-n2c(N)c(C(=O)NCC3CCCO3)sc2=S)cc1 (centres undefined)	67.6% (active)
COc1ccc(OC)c(/C=C/C(=O)c2ccc3c(c2)OCO3)c1	2.18%
COc1cc(OC)c(C(=O)Nc2ccccc2-c2ccccc2)cc1OC	6.28%
O=C(O)C1CCCN1c1nc(Cl)ccc1[N+](=O)[O-] (centres undefined)	26.3%

SMILES	inhibition
COCCN1C=C2C(=O)C(C)(OC(=O)C3CCCC3)C(=O)C=C2C=C1c1ccsc1 (centres undefined)	72.5% (active)
CCOC(=O)C(=Cc1ccccc1OC)C(=O)OCC	-10.6%
COc1ccc(-c2nn(-c3ccccc3)cc2C(=O)Nc2nccs2)cc1OC	32.2%
NS(=O)(=O)c1ccc(CNC(=O)c2cc(S(=O)(=O)N3CCOCC3)ccc2N2CCCC2)cc1	2.61%
CCOC(=O)C1=C(c2ccc(OC)cc2)C(=O)c2ccccc2C1=O	101% (active)
COc1cccc(NC(=O)Nc2ccc(F)cc2)c1	30.6%
Cc1cccc(C)c1NC(=O)C1CCCN1C(=O)OC(C)(C)C (centres undefined)	-0.36%
COc1ccc(NC(=O)COC(=O)C2COc3ccccc3O2)cc1 (centres undefined)	-2.2%
CCCCNS(=O)(=O)c1ccc(S(=O)(=O)n2cnc3ccccc32)cc1	-0.9%
COc1cc(C(=O)NCc2ccncc2)cc(Br)c1OCc1ccccc1	10.8%
S=C(Nc1cccnc1)Nc1ccccn1	7.51%
CCCCNC(=O)c1ccccc1NC(=O)C1=C(C)OCCS1	-13.5%
Cc1ccnc(SC2CC(=O)N(c3ccccc3)C2=O)n1 (centres undefined)	-11.7%
O=C(CSc1cccc2cccnc12)N/N=C/c1cccnc1	63.5% (active)
COc1cc2c(cc1OC)C(C(=O)NCc1ccco1)C1c3ccccc3CCN1C2=O (centres undefined)	0.17%
COc1ccc(Nc2cc(Sc3ccc(OC)cc3)ncn2)cc1	77.5% (active)
COc1cc2ccccc2cc1C(=O)Nc1ccccc1C	-15.2%
CN(Cc1ccccc1)S(=O)(=O)c1nnc(NC(=O)c2ccccc2F)s1	27.5%
O=C(O)C1CCCCC1C(=O)N1CCN(S(=O)(=O)c2ccc(F)cc2)CC1 (centres undefined)	-3.01%
